Our source for the growth inhibition values is PubChem BioAssay (NCI).

This is part of a sample that, as a whole, favours compounds with a hit. Of some 79,000 tested, about 15% had one in any assay. Unmarked numbers belong to inactive results. Activity calls are given as the source filed them. Rule as the data show it: active = growth inhibition above about 70%; inactive = the rest.

Test [1] in a line: NCI Yeast Anticancer Drug Screen. Data for the rad50 strain (AID 155).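 Also: 0% = growth of vehicle-only cultures of the same strain.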 To be noted: S. cerevisiae rad50 strain growth inhibition, stronger effect = higher value. The essentials: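 Yeast carrying a defined DNA repair defect were exposed to test compounds, and growth was compared with vehicle-treated controls to give percent inhibition.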
Test [2] in a line: NCI Yeast Anticancer Drug Screen. Data for the mec2-1 strain (AID 157). To be noted: S. cerevisiae mec2-1 strain, stronger effect = higher value. The essentials: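 mec2-1 yeast strain, carrying an alteration in DNA damage repair or cell cycle control, was exposed to compounds; growth inhibition was measured relative to vehicle-treated controls.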
A short description of test [3]: NCI Yeast Anticancer Drug Screen. Data for the sgs1 mgt1 strain (AID 161).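 Also: 0% = growth of cultures given vehicle only.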 To be noted: S. cerevisiae sgs1 mgt1 strain, stronger effect = higher value. The essentials:
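Compounds are added to genetically altered yeast, and growth is compared with cultures given vehicle alone to give percent inhibition.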

The nature of test [4]: NCI Yeast Anticancer Drug Screen. Data for the cln2 rad14 strain (AID 165).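 Also: 0% = growth equal to vehicle treated cultures.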 To be noted: S. cerevisiae cln2 rad14 strain, stronger effect = higher value. The essentials:
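Yeast carrying cln2 and rad14 alterations (cell cycle control and DNA damage repair) were exposed to compounds. Growth inhibition was measured against vehicle-treated controls.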

Test [5] can be described thus: NCI Yeast Anticancer Drug Screen. Data for the bub3 strain (AID 167). To be noted: S. cerevisiae bub3 mutant strain, stronger effect = higher value. The essentials:
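Compounds were applied to a genetically altered yeast strain carrying a cell-cycle control defect. Growth inhibition was scored against vehicle-treated controls.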

Test [6] is described as follows: NCI Yeast Anticancer Drug Screen. Data for the mlh1 rad18 strain (AID 175). To be noted: S. cerevisiae mlh1 rad18 strain growth inhibition, stronger effect = higher value. In a few lines: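 Growth inhibition of the yeast strain was measured after compound exposure and expressed relative to vehicle-treated controls. The strain carries defined defects in DNA damage repair.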

Setting [7] is: at 5.0 µM (retest, dose inferred, filed as 0.5).
The mark [8] stands for this setting: at 50.0 µM (retest, dose inferred, filed as 5.0).

In the case of `Clc1c(Cl)c(Cl)c(SC2C3CC4C(C3)C42)c(Cl)c1Cl` (stereo not given), the growth inhibition was 31% in test [1] (setting [7]); 98% (active) in test [1] (setting [8]); 98.3% (active) in test [1] (at 50.0 µM); 23% in test [2] (setting [7]); 99% (active) in test [2] (setting [8]); 98.8% (active) in test [2] (at 50.0 µM). Also, the growth inhibition was 27% in test [3] (setting [7]); 97% (active) in test [3] (setting [8]); 98.8% (active) in test [3] (at 50.0 µM); 12% in test [4] (setting [7]); 97% (active) in test [4] (setting [8]); 97.9% (active) in test [4] (at 50.0 µM). Also, the growth inhibition in test [5] (setting [7]) is 7%; in test [5] (setting [8]), 91% (active); in test [5] (at 50.0 µM) it was 98% (active); in test [6] (setting [7]), 21%; in test [6] (setting [8]), 97% (active); in test [6] (at 50.0 µM), 98.4% (active).

Consider `CCOc1ccc2nc(Cl)sc2c1`, for which the growth inhibition is -17% in test [1] (setting [7]); 67% in test [1] (setting [8]); 82.5% (active) in test [1] (at 50.0 µM); -7% in test [2] (setting [7]); 91% (active) in test [2] (setting [8]); 89.8% (active) in test [2] (at 50.0 µM). The growth inhibition in test [3] (setting [7]) is 6%; in test [3] (setting [8]), 79% (active); in test [3] (at 50.0 µM), 69.5%; in test [4] (setting [7]), 31%; in test [4] (setting [8]) it was 39%; in test [4] (at 50.0 µM), 94% (active). Besides, the growth inhibition was 1% in test [5] (setting [7]); 97% (active) in test [5] (setting [8]); 96.3% (active) in test [5] (at 50.0 µM); -12% in test [6] (setting [7]); 89% (active) in test [6] (setting [8]); 79% (active) in test [6] (at 50.0 µM).

Consider `CC(C)C(O)(C(=O)OCN1C(=O)C2C3C=CC(C2C1=O)C1C2C(=O)N(COC(=O)C(O)(C(C)C)C(C)O)C(=O)C2C31)C(C)O` (stereo not given), for which the growth inhibition in test [1] (setting [7]) was 0%; in test [1] (setting [8]), -7%; in test [1] (at 50.0 µM), 28.5%; in test [2] (setting [7]), -2%; in test [2] (setting [8]), 11%; in test [2] (at 50.0 µM), 52%. In addition, the growth inhibition in test [3] (setting [7]) was -7%; in test [3] (setting [8]) it was 17%; in test [3] (at 50.0 µM), 37.9%; in test [4] (setting [7]), 0%; in test [4] (setting [8]), -2%; in test [4] (at 50.0 µM) it was 18.1%. Further, the growth inhibition in test [5] (setting [7]) was 5%; in test [5] (setting [8]), 9%; in test [5] (at 50.0 µM), -2%; in test [6] (setting [7]) it was -3%; in test [6] (setting [8]), 2%; in test [6] (at 50.0 µM) it was 30.6%.

For the compound `CC1([N+](=O)[O-])C(=O)C2(N3CCCCC3)CCCC2C1c1ccccc1` (stereo not given), the growth inhibition in test [1] (setting [7]) is 3%; in test [1] (setting [8]) it was 10%; in test [1] (at 50.0 µM), 15.5%; in test [2] (setting [7]), 3%; in test [2] (setting [8]), 21%; in test [2] (at 50.0 µM), 8.6%. The growth inhibition in test [3] (setting [7]) is 6%; in test [3] (setting [8]) it was 8%; in test [3] (at 50.0 µM) it was 19%; in test [4] (setting [7]), 5%; in test [4] (setting [8]) it was -1%; in test [4] (at 50.0 µM) it was 36.2%. For the same compound, the growth inhibition in test [5] (setting [7]) is 1%; in test [5] (setting [8]) it was 13%; in test [5] (at 50.0 µM), 12%; in test [6] (setting [7]), 1%; in test [6] (setting [8]), 20%; in test [6] (at 50.0 µM) it was 16.5%.

On to `Cc1c[nH]c(C(=O)O)c1-c1ccc2c(-c3ccccc3)nc3ccccc3n12`, for which the growth inhibition was 14% in test [1] (setting [7]); 96% (active) in test [1] (setting [8]); 82.8% (active) in test [1] (at 50.0 µM); 11% in test [2] (setting [7]); 99% (active) in test [2] (setting [8]); 91% (active) in test [2] (at 50.0 µM). Moreover, the growth inhibition was 10% in test [3] (setting [7]); 99% (active) in test [3] (setting [8]); 89.4% (active) in test [3] (at 50.0 µM); 8% in test [4] (setting [7]); 99% (active) in test [4] (setting [8]); 89% (active) in test [4] (at 50.0 µM). Further, the growth inhibition is 13% in test [5] (setting [7]); 99% (active) in test [5] (setting [8]); 85.9% (active) in test [5] (at 50.0 µM); 12% in test [6] (setting [7]); 95% (active) in test [6] (setting [8]); 91.8% (active) in test [6] (at 50.0 µM).

As to `Cc1nc(Nc2ccc(Cl)cc2)sc1C(=O)Nc1cccc2c(=O)[nH][nH]c(=O)c12`, the growth inhibition in test [1] (setting [7]) is 13%; in test [1] (setting [8]) it was 13%; in test [1] (at 50.0 µM), 83% (active); in test [2] (setting [7]) it was 6%; in test [2] (setting [8]) it was 6%; in test [2] (at 50.0 µM) it was 90.8% (active). In addition, the growth inhibition in test [3] (setting [7]) is 9%; in test [3] (setting [8]) it was 9%; in test [3] (at 50.0 µM) it was 91% (active); in test [4] (setting [7]), 3%; in test [4] (setting [8]), 3%; in test [4] (at 50.0 µM) it was 87.5% (active). In addition, the growth inhibition in test [5] (setting [7]) is 11%; in test [5] (setting [8]), 11%; in test [5] (at 50.0 µM), 91.1% (active); in test [6] (setting [7]), 14%; in test [6] (setting [8]) it was 14%; in test [6] (at 50.0 µM), 89.7% (active).

Turning to `CCCCCCCCCCCCCCC/C([O-])=N/[N+](C)(C)CC(C)O` (stereo not given), the growth inhibition in test [1] (setting [7]) was 98% (active); in test [1] (setting [8]), 98% (active); in test [1] (at 50.0 µM) it was 90.9% (active); in test [2] (setting [7]), 99% (active); in test [2] (setting [8]) it was 98% (active); in test [2] (at 50.0 µM), 91.2% (active). Moreover, the growth inhibition is 99% (active) in test [3] (setting [7]); 99% (active) in test [3] (setting [8]); 92% (active) in test [3] (at 50.0 µM); 99% (active) in test [4] (setting [7]); 98% (active) in test [4] (setting [8]); 88.2% (active) in test [4] (at 50.0 µM). Also, the growth inhibition in test [5] (setting [7]) was 99% (active); in test [5] (setting [8]), 98% (active); in test [5] (at 50.0 µM), 91.5% (active); in test [6] (setting [7]), 98% (active); in test [6] (setting [8]), 97% (active); in test [6] (at 50.0 µM), 89.9% (active).

For `CCOC(=O)C1CC(C(=O)OCC)C(=O)C1=O` (stereo not given), the growth inhibition in test [1] (setting [7]) is 45%; in test [1] (setting [8]), 96% (active); in test [1] (at 50.0 µM), 96.3% (active); in test [2] (setting [7]), 27%; in test [2] (setting [8]) it was 95% (active); in test [2] (at 50.0 µM), 91% (active). The growth inhibition in test [3] (setting [7]) was 54%; in test [3] (setting [8]) it was 96% (active); in test [3] (at 50.0 µM), 43.6%; in test [4] (setting [7]), 28%; in test [4] (setting [8]), 97% (active); in test [4] (at 50.0 µM), 34.2%. Further, the growth inhibition in test [5] (setting [7]) was 44%; in test [5] (setting [8]), 97% (active); in test [5] (at 50.0 µM) it was 94% (active); in test [6] (setting [7]), 37%; in test [6] (setting [8]) it was 98% (active); in test [6] (at 50.0 µM), 47.9%.

On to `CCOC(=O)NN(C(=O)OCC)c1ccc(N=Nc2ccc(OC)cc2)n1C`, for which the growth inhibition is 1% in test [1] (setting [7]); 84% (active) in test [1] (setting [8]); 46% in test [1] (at 50.0 µM); -25% in test [2] (setting [7]); 85% (active) in test [2] (setting [8]); 60.8% in test [2] (at 50.0 µM). The growth inhibition is -22% in test [3] (setting [7]); 87% (active) in test [3] (setting [8]); 70.3% (active) in test [3] (at 50.0 µM); 29% in test [4] (setting [7]); 70% (active) in test [4] (setting [8]); 71.5% (active) in test [4] (at 50.0 µM). Also, the growth inhibition in test [5] (setting [7]) was -40%; in test [5] (setting [8]), 78% (active); in test [5] (at 50.0 µM), 74% (active); in test [6] (setting [7]) it was -32%; in test [6] (setting [8]), 77% (active); in test [6] (at 50.0 µM) it was 69.9%.

As to `CC(CO)CCC(=O)C(C)C1C(=O)CC2CC3CC(O)CCC3(C)CC21C` (stereo not given), the growth inhibition in test [1] (setting [7]) is 3%; in test [1] (setting [8]) it was 41%; in test [1] (at 50.0 µM), 83.2% (active); in test [2] (setting [7]) it was -2%; in test [2] (setting [8]), 66%; in test [2] (at 50.0 µM) it was 81% (active). The growth inhibition was 2% in test [3] (setting [7]); 48% in test [3] (setting [8]); 84% (active) in test [3] (at 50.0 µM); 4% in test [4] (setting [7]); 88% (active) in test [4] (setting [8]); 95.1% (active) in test [4] (at 50.0 µM). Besides, the growth inhibition was 2% in test [5] (setting [7]); 85% (active) in test [5] (setting [8]); 63.6% in test [5] (at 50.0 µM); 16% in test [6] (setting [7]); 89% (active) in test [6] (setting [8]); 90.3% (active) in test [6] (at 50.0 µM).
